# Test results taken from PubChem BioAssay (NCATS).
# Records with an inconclusive call do not appear. A call without a number means that no potency is given here. Activity calls are given as the source filed them. Unless noted, calls come from the whole dose curve; as a rule, active = well fitted curve in the direction sought with a large enough effect; inconclusive = small, poorly fitted or top-dose-only effect, or another doubt; inactive = no such curve, though single readings can be large; an effect the other way counts as inactive or inconclusive.
# Columns and labels:
# [1] = qHTS Assay for Lipid Storage Modulators (AID 1519; calls by dose curve); conditions: Drosophila S3 cells, BODIPY lipid droplet/cell ratio, laser cytometry, cells loaded with oleic acid
# Procedure, shortened: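 Cells seeded at 5,000 per well were treated with compounds over a concentration series and loaded with oleic acid (400 uM, as added). Lipid droplet fluorescence (488 nm excitation, 500-530 nm channel) was read by laser-scanning cytometry and normalized to 20 uM Triacsin C.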
# [2] = target: alpha-glucosidase (Oryza sativa, rice) (UniProt Q653V4); assay: Counterscreen for Glucocerebrosidase Inhibitors: qHTS Assay for Rice alpha-Glucosidase at pH 5.0 (AID 997); conditions: rice alpha-glucosidase enzyme activity; series mostly up to 76.9 µM
# Procedure, shortened: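 Rice alpha-glucosidase (4 nM final) with 400 uM 4-methylumbelliferyl-alpha-D-glucopyranoside in citrate buffer pH 5.0, 20 min at room temperature, stopped at pH 10; fluorescence 365/440 nm, compounds 0.7 nM–77 uM, AC50 from Hill fits.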
# [3] = Validation of Assay for Modulators of Lamin A Splicing (AID 1459; active = well fitted curve in the direction sought with a large enough effect in the signal ratio; the % refers to the signal ratio;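 note: cells exposed to compound for two days before reading; ratio rise marks activators and ratio drop marks inhibitors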); conditions: Lamin A splicing dual RFP/GFP fluorescence reporter; series mostly up to 9.22 µM
# Procedure, shortened: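 Dual-reporter HeLa S3 line (lamin A-EGFP minigene, DsRed2) treated with compounds 48 hrs, 0.5% DMSO final. Endpoint: EGFP/DsRed2 total intensity ratio from laser-scanning microplate cytometry.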
# [4] = Counterscreen for APE1 Inhibitors: Fluorescent Dye Displacement Validation Assay (AID 1707); conditions: fluorescent dye displacement from DNA; series mostly up to 57.1 µM
# Procedure, shortened: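 Thiazole Orange displacement from dsDNA: 250 nM ThO with 50 nM TAMRA-labelled abasic-site (tetrahydrofuran) duplex in 50 mM Tris-HCl pH7.5, 50mM NaCl, 2 mM MgCl2, 0.01% Tween-20. Loss of endpoint fluorescence (ex 480 nm, em 540 nm) flags DNA binders.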
# [5] = target: Endonuclease 4 (Escherichia coli (strain K12)) (UniProt P0A6C1); assay: Counterscreen for APE1 Inhibitors: qHTS Validation Assay for Inhibitors of Endonuclease IV (AID 1708); conditions: E. coli endonuclease IV, DNA cleavage fluorescence; series mostly up to 57.1 µM
# Procedure, shortened: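 Concentration-response counterscreen run identically to the APE1 assay: 15 min room-temperature preincubation of 2 nM enzyme with compound, reaction started with 50 nM quenched abasic DNA, progress taken from kinetic fluorescence.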
# [6] = qHTS for differential inhibitors of proliferation of Plasmodium falciparum line 7G8 (AID 1815); conditions: Plasmodium falciparum 7G8 proliferation inhibition; series mostly up to 28.7 µM;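 note: parasite growth measured after three days of incubation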; note: potency is the fitted concentration of half-maximal effect
# [7] = qHTS for differential inhibitors of proliferation of Plasmodium falciparum line Dd2 (AID 1882); conditions: Potency: Plasmodium falciparum Dd2 proliferation inhibition; series mostly up to 28.7 µM; note: nearly all actives have a fitted effect of over 65% in size; note: potency is the fitted concentration of half-maximal effect
# Procedure, shortened: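 Dd2-infected erythrocytes (0.3% parasitemia, 2.5% hematocrit final) incubated with compound 72 h at 37 C, 5% CO2; lysed with saponin/Triton buffer containing SYBR Green I, incubated overnight in the dark, then read by fluorescence (485/535 nm). Normalized to 0.29 uM artemisinin and DMSO.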
# [8] = target: Ferritin light chain (Equus caballus) (UniProt P02791); assay: qHTS Validation Assay for Identification of Novel General Anesthetics (AID 2323); conditions: horse apoferritin, anesthetic-site fluorescent probe displacement; series mostly up to 76.9 µM
# Procedure, shortened: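 Normalized fluorescence response, scaled between free 1-AMA and 1-AMA/apoferritin complex, fitted to a four-parameter Hill equation for concentration-effect values. Binding mix: 10 uM horse-spleen apoferritin, 50% saturated 1-AMA in PBS; read 380/535 nm after 10 min.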
# [9] = target: ATP-dependent DNA helicase Q1 (Homo sapiens) (UniProt P46063); assay: qHTS Validation Assay for Inhibitors of RecQ-Like Dna Helicase 1 (RECQ1) (AID 2353); conditions: recombinant RECQ1 helicase DNA unwinding assay; series mostly up to 25.6 µM
# Procedure, shortened: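 50 nM RECQ1T1 preincubated 15 min with compound in Tris pH 8.0 buffer with MgCl2, DTT, Tween-20 and 2.5 ug/ml poly(dI-dC); started with 200 nM TAMRA/BHQ-2 forked duplex and 2 mM ATP. Unwinding read as fluorescence (525/598 nm), two reads 2 h apart.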
# [10] = target: RecQ-like DNA helicase BLM (Homo sapiens) (UniProt P54132); assay: qHTS Validation Assay for Inhibitors of Bloom's syndrome helicase (BLM) (AID 2364); conditions: BLM helicase DNA unwinding, fluorescence, in vitro; series mostly up to 57.1 µM
# Procedure, shortened: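 BLM 50 nM in 25 mM Tris-HCl pH 8.0, 5 mM NaCl, 2 mM MgCl2, 1 mM DTT, 0.01% Tween-20, 2.5 ug/ml poly(dI-dC); 15 min cpd preinc, RT. Start: 200 nM forked DNA + 2 mM ATP (final). TAMRA read, 2 reads 2 h apart.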
# [11] = Cytometric Cell-Based qHTS for Inhibitors of the mTORC1 Signaling Pathway in MEF (Tsc2-/-, p53-/-) Cells (AID 2660); conditions: mTORC1 pathway cytometry; series mostly up to 38.3 µM;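 note: percent of cells above a phospho-rpS6 to PI ratio cutoff in each well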
# Procedure, shortened: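 Readout: Alexa-488 phospho-rpS6 (Ser235/236) intensity divided by PI intensity, thresholded against 7.5 nM rapamycin wells and reported as % positive cells. PI cell count served as the viability measure. Compound exposure was 24 hrs at 37 degree Celsius.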
# [12] = High Content Imaging Cell-Based qHTS for Inhibitors of the mTORC1 Signaling Pathway in MEF (Tsc2-/-, p53-/-) Cells (AID 2666); conditions: at 38.3 µM (top of the series);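 note: percent of cells scored positive for phospho-rpS6 Ser235/236 immunostaining by imaging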
# Procedure, shortened: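 Read-out: % positive cells per well, with thresholds from highest- and lowest-signal wells, based on phospho-rpS6 (Ser235/236) intensity normalized to Hoechst nuclear stain. Cells: Tsc2-/-, p53-/- MEFs carrying empty vector; compound 24 hrs, 37 degree Celsius.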
# [13] = Cytometry Cell-Based qHTS for Inhibitors of the mTORC1 Signaling Pathway in MEF cells (AID 2668); conditions: mTORC1 pathway readout; series mostly up to 38.3 µM;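 note: Tsc2-/- p53-/- mouse embryonic fibroblasts stably re-expressing wild-type Tsc2; percent cells positive for phospho-rpS6 Ser235/236 relative to propidium iodide stain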
# Procedure, shortened: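 In MEFs grown in DMEM + 10% FBS, a 24 hrs compound exposure preceded imaging of phospho-rpS6 Ser235/236 by laser-scanning cytometry.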
# [14] = qHTS for differential inhibitors of proliferation of Plasmodium falciparum line GB4 (AID 1816); conditions: Potency: Plasmodium falciparum GB4 proliferation inhibition; series mostly up to 28.7 µM;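 note: parasite growth measured after 72 h incubation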; note: potency is the fitted concentration of half-maximal effect
# [15] = qHTS for differential inhibitors of proliferation of Plasmodium falciparum line 3D7 (AID 1876); note: potency is the fitted concentration of half-maximal effect; conditions: P. falciparum 3D7 proliferation inhibition; series mostly up to 28.7 µM
# [16] = qHTS for differential inhibitors of proliferation of Plasmodium falciparum line D10 (AID 1877); conditions: series mostly up to 28.7 µM;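 note: parasites grown with compound for 72 h before DNA staining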; note: potency is the fitted concentration of half-maximal effect
# [17] = qHTS for differential inhibitors of proliferation of Plasmodium falciparum line HB3 (AID 1886); conditions: Potency: Plasmodium falciparum HB3 proliferation inhibition; series mostly up to 28.7 µM;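 note: parasites grown with compound for 72 h before SYBR Green readout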; note: potency is the fitted concentration of half-maximal effect
# [18] = qHTS Assay for Modulators of Human Peripheral Myelin Protein 22 (PMP22) Expression/Activity (AID 1967; active = well fitted curve in the direction sought with a large enough effect in the signal ratio; the % refers to the signal ratio); conditions: Cell-based PMP22 reporter, dual-color luciferase ratio, 0% = compound-free control cells, mouse Pmp22 promoter in mouse Schwann cells; series mostly up to 115 µM
# Procedure, shortened: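 Engineered MSC80 cells, Pmp22-promoter green and EF-alpha red luciferase reporters; 24h compound treatment at 37 °C. Concentration-response fits on green, red and ratio signals, each overlap-corrected, with %Activity normalized to untreated wells.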
# [19] = qHTS Assay for Identification of Small Molecule Inducers of Hypoxia Response (AID 2120; active = well fitted curve in the direction sought with a large enough effect in the signal ratio, with a control signal flat, not every such curve was filed as active; the % refers to the signal ratio); conditions: hypoxia response reporter cells, beta-lactamase ratio readout; series mostly up to 104 µM
# Procedure, shortened: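 ME-180 HRE-bla cells plated in Opti-MEM/0.5% dialyzed FBS, rested 4-5 h, then dosed with compound titrations by pin tool. After 17 h at 37 degrees C, CCF4 dye loaded 2.5 h at RT; 460/530 nm ratio gave %Activity and AC50.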
# [20] = qHTS for differential inhibitors of proliferation of Plasmodium falciparum line W2 (AID 1883); conditions: Potency: Plasmodium falciparum W2 proliferation inhibition; series mostly up to 28.7 µM;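 note: potency is the fitted concentration of half-maximal effect; parasites grown with compound for 72 h before lysis and staining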
# [21] = measured here: cell count channel max response
# [22] = measured here: lipid channel max response
# ATP-dependent DNA helicase Q1 (Homo sapiens), sequence (P46063 whole entry, looked up): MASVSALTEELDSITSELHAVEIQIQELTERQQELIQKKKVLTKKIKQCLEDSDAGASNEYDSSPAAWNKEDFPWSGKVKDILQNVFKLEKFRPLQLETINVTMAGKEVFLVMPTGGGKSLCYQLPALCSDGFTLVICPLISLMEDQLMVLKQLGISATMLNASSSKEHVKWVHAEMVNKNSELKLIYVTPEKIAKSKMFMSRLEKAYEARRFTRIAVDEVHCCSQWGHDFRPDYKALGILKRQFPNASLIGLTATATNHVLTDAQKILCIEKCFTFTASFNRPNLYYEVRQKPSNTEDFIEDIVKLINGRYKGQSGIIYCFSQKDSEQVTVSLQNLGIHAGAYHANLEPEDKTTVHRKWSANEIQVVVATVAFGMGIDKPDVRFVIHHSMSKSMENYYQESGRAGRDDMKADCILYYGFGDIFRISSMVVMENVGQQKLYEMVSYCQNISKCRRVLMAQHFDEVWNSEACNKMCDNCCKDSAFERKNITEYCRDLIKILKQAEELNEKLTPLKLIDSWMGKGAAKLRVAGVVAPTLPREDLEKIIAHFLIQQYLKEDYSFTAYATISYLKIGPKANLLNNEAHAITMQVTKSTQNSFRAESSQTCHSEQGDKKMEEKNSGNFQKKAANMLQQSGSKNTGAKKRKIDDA
# RecQ-like DNA helicase BLM (Homo sapiens), sequence (P54132 whole entry, looked up): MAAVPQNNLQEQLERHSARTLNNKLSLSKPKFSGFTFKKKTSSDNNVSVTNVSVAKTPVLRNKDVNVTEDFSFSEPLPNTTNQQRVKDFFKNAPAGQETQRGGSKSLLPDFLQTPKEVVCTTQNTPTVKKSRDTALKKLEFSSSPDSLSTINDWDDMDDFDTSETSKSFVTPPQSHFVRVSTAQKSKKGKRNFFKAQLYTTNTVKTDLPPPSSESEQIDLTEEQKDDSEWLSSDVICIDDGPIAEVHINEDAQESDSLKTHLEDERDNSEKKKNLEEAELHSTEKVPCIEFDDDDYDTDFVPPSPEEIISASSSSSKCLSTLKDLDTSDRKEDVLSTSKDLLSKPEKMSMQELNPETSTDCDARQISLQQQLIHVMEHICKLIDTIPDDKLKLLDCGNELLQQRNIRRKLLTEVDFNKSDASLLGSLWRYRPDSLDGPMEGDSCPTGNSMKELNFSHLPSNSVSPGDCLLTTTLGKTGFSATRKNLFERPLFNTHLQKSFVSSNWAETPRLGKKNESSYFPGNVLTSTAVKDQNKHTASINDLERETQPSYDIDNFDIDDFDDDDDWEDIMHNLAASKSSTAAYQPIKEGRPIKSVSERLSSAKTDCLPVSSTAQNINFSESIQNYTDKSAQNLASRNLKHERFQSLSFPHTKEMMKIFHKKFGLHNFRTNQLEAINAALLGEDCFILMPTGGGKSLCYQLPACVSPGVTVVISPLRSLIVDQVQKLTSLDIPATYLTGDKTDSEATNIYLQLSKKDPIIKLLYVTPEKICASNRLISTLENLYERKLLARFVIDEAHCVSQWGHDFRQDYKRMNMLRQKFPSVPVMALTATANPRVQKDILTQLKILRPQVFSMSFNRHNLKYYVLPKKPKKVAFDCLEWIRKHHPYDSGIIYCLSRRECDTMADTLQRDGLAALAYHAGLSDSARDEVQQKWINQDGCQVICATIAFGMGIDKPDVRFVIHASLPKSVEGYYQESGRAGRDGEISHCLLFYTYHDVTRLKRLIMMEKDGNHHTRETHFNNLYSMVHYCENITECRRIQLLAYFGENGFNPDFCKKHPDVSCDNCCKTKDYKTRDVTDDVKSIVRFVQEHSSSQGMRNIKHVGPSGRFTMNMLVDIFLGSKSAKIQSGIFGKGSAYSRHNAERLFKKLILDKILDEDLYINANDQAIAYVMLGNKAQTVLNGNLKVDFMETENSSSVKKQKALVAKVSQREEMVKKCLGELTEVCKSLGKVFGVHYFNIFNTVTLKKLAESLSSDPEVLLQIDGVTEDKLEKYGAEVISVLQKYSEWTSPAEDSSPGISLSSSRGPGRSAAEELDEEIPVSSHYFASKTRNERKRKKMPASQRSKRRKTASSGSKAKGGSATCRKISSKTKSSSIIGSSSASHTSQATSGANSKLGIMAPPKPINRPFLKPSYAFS
# Ferritin light chain (Equus caballus), sequence (P02791 2-175 limits assumed): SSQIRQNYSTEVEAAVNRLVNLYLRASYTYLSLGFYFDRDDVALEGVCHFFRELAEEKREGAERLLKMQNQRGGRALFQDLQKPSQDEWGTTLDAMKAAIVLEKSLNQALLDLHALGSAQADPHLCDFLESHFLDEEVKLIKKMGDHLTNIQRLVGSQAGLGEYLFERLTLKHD
compound,measurement,setting,value
O=C(CCCCC(=O)Nc1c(I)cc(I)c(C(=O)O)c1I)Nc1c(I)cc(I)c(C(=O)O)c1I,"activity change, negative = inhibition",[1]; at 25.7 µM (top of the series),-0.504% (inactive)
same,max response,[1]; [21],-3.67%
same,max response,[1]; [22],-4.34%
Cc1ncc(CO)c(CO)c1O,"activity change, negative = inhibition",[1]; at 25.7 µM (top of the series),-0.151% (inactive)
same,max response,[1]; [21],0.978%
same,max response,[1]; [22],-0.91%
Nc1ncnc2nc[nH]c12,"activity change, negative = inhibition",[1]; at 57.5 µM (top of the series),6.5% (inactive)
same,max response,[1]; [21],12.7%
same,max response,[1]; [22],22.5%
Cc1ccc(O)cc1,"activity change, negative = inhibition",[1]; at 57.5 µM (top of the series),6.36% (inactive)
same,max response,[1]; [21],10.2%
same,max response,[1]; [22],20.7%
COC(=O)c1c(Cl)c(Cl)c(C(=O)OC)c(Cl)c1Cl,"activity change, negative = inhibition",[1]; at 57.5 µM (top of the series),5.84% (inactive)
same,max response,[1]; [21],15.4%
same,max response,[1]; [22],24.6%
CN(C(=O)C(Cl)Cl)c1ccc(OC(=O)c2ccco2)cc1,"activity change, negative = inhibition",[1]; at 25.7 µM (top of the series),-19.5% (inactive)
same,max response,[1]; [21],-11.9%
same,max response,[1]; [22],-28.6%
OC(CCCN1CCCCC1)(c1ccccc1)c1ccccc1,"activity change, negative = inhibition",[1]; at 25.7 µM (top of the series),-0.646% (inactive)
same,max response,[1]; [21],10.3%
same,max response,[1]; [22],9.61%
Cn1cnc2c(NCc3ccccc3)nc(NCCO)nc21,outcome,[2],inactive
same,outcome,[3],inactive
same,"activity change, negative = inhibition",[1]; at 57.5 µM (top of the series),-0.56% (inactive)
same,max response,[1]; [21],-34.4%
same,max response,[1]; [22],-34.7%
same,outcome,[4],inactive
same,outcome,[5],inactive
same,Potency,[6],inactive
same,Potency,[7],inactive
same,outcome,[8],inactive
same,outcome,[9],inactive
same,outcome,[10],inactive
same,outcome,[11],inactive
same,outcome,[12],inactive
same,outcome,[13],inactive
COc1ccccc1N1CCN(CCN2C(=O)CC3(CCCC3)CC2=O)CC1,outcome,[2],inactive
same,outcome,[3],inactive
same,outcome,[4],inactive
same,outcome,[5],inactive
same,Potency,[14],inactive
same,Potency,[15],inactive
same,Potency,[16],inactive
same,Potency,[7],inactive
same,Potency,[17],inactive
same,outcome,[18],inactive
same,outcome,[8],inactive
same,outcome,[9],inactive
same,outcome,[10],inactive
same,outcome,[11],inactive
same,outcome,[12],inactive
same,outcome,[13],inactive
Cc1cc(C(C)(C)C)c(O)c(C(C)(C)C)c1,"activity change, negative = inhibition",[1]; at 57.5 µM (top of the series),4.82% (inactive)
same,max response,[1]; [21],4.25%
same,max response,[1]; [22],10.5%
same,outcome,[19],inactive
O=C1NC(c2cccc([N+](=O)[O-])c2)=CCN1c1ccccc1O,outcome,[2],inactive
same,outcome,[3],inactive
same,outcome,[4],inactive
same,outcome,[5],inactive
same,Potency,[6],inactive
same,Potency,[14],inactive
same,Potency,[15],inactive
same,Potency,[16],inactive
same,Potency,[7],inactive
same,Potency,[17],inactive
same,outcome,[18],inactive
same,outcome,[9],inactive
same,outcome,[10],inactive
same,outcome,[11],inactive
same,outcome,[12],inactive
same,outcome,[13],inactive
CN(C)c1cc2c(Nc3ccc4c(cnn4Cc4ccccc4)c3)ncnc2cn1,outcome,[2],inactive
same,outcome,[3],inactive
same,outcome,[4],inactive
same,Potency,[6],5.01 µM (active)
same,Potency,[14],3.16 µM (active)
same,Potency,[15],3.55 µM (active)
same,Potency,[16],10 µM (active)
same,Potency,[7],11.2 µM (active)
same,Potency,[20],3.55 µM (active)
same,Potency,[17],4.47 µM (active)
same,outcome,[8],inactive
same,outcome,[9],inactive
same,outcome,[11],inactive
same,outcome,[12],inactive
C1N2CN3CN1CN(C2)C3,"activity change, negative = inhibition",[1]; at 57.5 µM (top of the series),4.78% (inactive)
same,max response,[1]; [21],-0.0775%
same,max response,[1]; [22],6.42%
